Source: PubChem
Only some compounds are listed: those with a hit (about 11% of all), similar ones and a draw of the others.
FLuc inh: Photinus pyralis luciferase inhibition | P08659 | purified P. pyralis luciferase, luminescence, biochemical | Potency, µM (series often up to 115 µM), actives largely listed as inhibitors | 76,000 tested, 2.5% active | AID 1347043; note: nearly all actives have a fitted effect of over 65% in size
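Luminescence read by CCD imaging after purified firefly luciferase (10nM final) was added to substrate buffer holding 10uM D-luciferin and 10uM ATP, pH 7.5, pre-dosed with compound.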
NPR1 antag: human Npr1 receptor antagonism; Potency, µM (titrated, usually from 46.3 µM), for the others: top-dose activity change, negative = inhibition, hits mostly inhibitors; P16066; 76,000 tested, 1.6% active; HEK293 hNpr1 GloSensor cGMP, ANP-stimulated luminescence; calls by dose curve; note: nearly all actives have a fitted effect of over 60% in size
Target sequence (P16066 whole entry, looked up): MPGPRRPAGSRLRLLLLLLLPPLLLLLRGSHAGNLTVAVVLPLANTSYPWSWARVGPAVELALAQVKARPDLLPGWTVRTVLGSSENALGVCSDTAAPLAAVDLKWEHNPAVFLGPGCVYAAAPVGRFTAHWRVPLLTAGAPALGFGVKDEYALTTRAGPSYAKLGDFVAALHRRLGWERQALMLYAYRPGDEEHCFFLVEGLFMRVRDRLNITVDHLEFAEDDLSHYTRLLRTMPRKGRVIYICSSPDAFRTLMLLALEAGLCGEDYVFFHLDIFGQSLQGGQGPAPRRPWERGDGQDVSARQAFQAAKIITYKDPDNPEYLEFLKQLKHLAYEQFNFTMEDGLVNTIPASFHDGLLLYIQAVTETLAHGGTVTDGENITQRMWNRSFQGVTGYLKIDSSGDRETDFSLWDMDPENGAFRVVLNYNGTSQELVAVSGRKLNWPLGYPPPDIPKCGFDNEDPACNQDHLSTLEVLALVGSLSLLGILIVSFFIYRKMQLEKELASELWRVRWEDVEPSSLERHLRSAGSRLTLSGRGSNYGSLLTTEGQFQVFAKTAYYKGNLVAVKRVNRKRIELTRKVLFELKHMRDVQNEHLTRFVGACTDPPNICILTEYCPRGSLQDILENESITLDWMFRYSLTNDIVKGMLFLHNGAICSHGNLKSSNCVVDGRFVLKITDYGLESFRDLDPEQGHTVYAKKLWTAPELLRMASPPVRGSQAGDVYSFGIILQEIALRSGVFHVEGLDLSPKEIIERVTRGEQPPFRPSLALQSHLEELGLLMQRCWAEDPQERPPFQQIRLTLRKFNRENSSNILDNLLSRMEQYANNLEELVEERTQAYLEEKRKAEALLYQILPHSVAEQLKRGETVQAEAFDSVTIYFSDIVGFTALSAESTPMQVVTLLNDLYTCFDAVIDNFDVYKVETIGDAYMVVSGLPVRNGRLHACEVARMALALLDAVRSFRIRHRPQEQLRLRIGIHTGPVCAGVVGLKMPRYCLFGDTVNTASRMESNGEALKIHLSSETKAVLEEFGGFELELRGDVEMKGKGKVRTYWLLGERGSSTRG
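Compound pre-incubated 30 min at room temperature on GloSensor-loaded HEK293 cells stably carrying hNpr1 and the pGS-40F cGMP biosensor. Stimulation uses hNppA at 0.1 nM final; luminescence is taken at baseline and 20 min post-agonist.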
3T3 cytotox: kills NIH 3T3 cells | NIH 3T3 viability, CellTiter-Glo ATP luminescence, 48-72 h | Potency, µM (titrated, usually from 96.7 µM), for the others: at the highest dose activity change, negative = cytotoxicity, most hits filed as inhibitors | 94,000 tested, 4.3% active; note: nearly all actives have a fitted effect of over 55% in size
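Mouse fibroblast NIH 3T3 cells, 400 per well, received compound via pintool and were incubated for 48 or 72 hr prior to CellTiter-Glo ATP luminescence measurement.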
HEK cytotox: cytotoxic compounds in HEK 293 cells | HEK 293 viability, ATP luminescence (CellTiter-Glo), 48-72 h | Potency, µM (doses to about 115 µM), for inactives: at the highest dose activity change, negative = cytotoxicity, usual class: inhibitors | 94,000 tested, 6.6% active; note: nearly all actives have a fitted effect of over 60% in size
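Read-out: CellTiter-Glo ATP luminescence. Cells: HEK 293, 250 cells/well. Exposure: 48 or 72 hr, 37 degree Celsius.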
An asterisk follows results filed as active; i = inactive; u = inconclusive; x = no result shown; [ ] = another dose, or the depositor's remark. Unless noted, calls come from the whole dose curve; as a rule, active = well fitted curve in the direction sought with a large enough effect; inconclusive = small, poorly fitted or top-dose-only effect, or another doubt; inactive = no such curve, though single readings can be large; an effect the other way counts as inactive or inconclusive. % is set by controls: 0 for no effect and ±100 for the full control effect; potency is the fitted concentration of half-maximal effect.

SMILES	FLuc inh	NPR1 antag	3T3 cytotox	HEK cytotox
Cc1ccc(-c2cc3c(=O)n(CCNC(=O)c4cc(C5CC5)[nH]n4)ccn3n2)c(C)c1	1.3µM*	u	-26%	u
Cc1cn2nc(C(=O)N3CCCC3)cc2c(N(C)Cc2ccccc2)n1	i	-4%	u	u
C#CCNC(=O)c1nc(-c2ccc(Cl)nc2)c2ccccn12	x	x	u	50µM*
CC(C)(C)C(=O)N1CCC(C(=O)N2CCCC2c2nc3ccncc3[nH]2)CC1 (centres undefined)	x	x	-18%	-16%
CO[C@H]1C(=O)N(C)C2(CCN(C(=O)OCc3ccccc3)CC2)[C@@H]1C(=O)Nc1ccccc1	x	x	-18%	u
CN1CCN(C(=O)c2cc(-c3ccc(F)cc3)c3nncn3n2)CC1	x	x	-21%	-12%
O=C(NC(c1ccccc1)c1ccccc1)c1cnc2c(c1)N(C(=O)Cc1ccc(O)cc1)CCC2	i	-8%	u	-30%
Nc1nc(C2CC(N)C2)cc(N2CC(c3nc4ccccc4[nH]3)C2)n1 (centres undefined)	i	5%	-4%	-13%
O=C1CCC2(CCCO2)CCN1Cc1ccccc1 (centres undefined)	i	5%	-8%	-22%
O=C(c1cccc(Cl)c1)N1CCC(N(C(=O)C2CC2)C2CCOCC2)CC1	i	-7%	-6%	6%
COc1ccc(OC)c(-c2ncc3c(n2)OCCN(c2cccc(C(F)(F)F)c2)C3=O)c1	i	-9%	u	-25%
COc1ccc(C(=O)N2CCC(N3C[C@H](O)C[C@H]3C(=O)NC3CCCCC3)CC2)cc1OC	i	-16%	-13%	-11%
COCCCNC(=O)N1CCCN(Cc2ccncc2)C(c2ccccc2)CC(=O)NCC1 (centres undefined)	i	4%	-13%	1%
COc1ccc(-c2cc(C[C@@H]3CC[C@H](O)[C@@H](CN(Cc4cccc(OC)c4)Cc4cccc(OC)c4)O3)no2)cc1	u	11µM*	u	u
Cc1nn(-c2ccccc2)c(Oc2ccccc2F)c1CCC(=O)N1CCSCC1	i	-17%	u	35µM*
O=C(NCc1ccccn1)c1ccc2nnc(-c3cc(C(F)(F)F)cc(C(F)(F)F)c3)n2c1	x	x	-23%	u
CC(C)(C)OCC(O)CN1CCC(=O)N(Cc2ccccc2)Cc2cc(F)ccc21 (centres undefined)	x	x	u	45µM*
CCC(CC)C(=O)NC[C@@H]1C=C(C)[C@H](Cc2nc3ccccc3n2C)C[C@H]1C(C)C	i	u	35µM*	32µM*
Cc1noc(-c2ccc(N3CCN(C/C=C/c4ccccc4)CC3)nc2)n1	i	2%	u	u
O=C1NC2(CCN(Cc3ccsc3)CC2)COc2ccccc21	i	-17%[70.6 µM]	u	63µM*
CC(C)C[C@@H]1N[C@H](C(=O)NCc2cccs2)Cc2cn(CC3CC3)c3cccc1c23	i	-18%[70.6 µM]	71µM*	63µM*
Cn1nc(C2CCCN(C(=O)c3ccccc3)C2)n(C2CCCC2)c1=O (centres undefined)	x	x	-31%	-20%
Cc1cnc(-c2cccnc2)n1C1CCCN(C(=O)Nc2ccc3c(c2)OCCO3)C1 (centres undefined)	x	x	-29%	-17%
CCN1CCC2(CC1)Cc1ccccc1CN(C(=O)C1CCCC1)C2	x	x	-20%	u
CNC(=O)c1cccc(-c2cnc3[nH]cc(CC(=O)N4CCC(OC)CC4)c3c2)c1	u	2%[70.6 µM]	89µM*	-24%[172 µM]
SMILES	FLuc inh	NPR1 antag	3T3 cytotox	HEK cytotox
O=C(OCc1ccccc1)N1CCOCC12CCN(Cc1ccc(O)cc1)CC2	i	-10%[70.6 µM]	79µM*	u
O=C(Cc1c[nH]c2ncc(-c3ccccc3)cc12)NCCCn1ccnc1	i	-4%[70.6 µM]	u	-7%[172 µM]
O=C(NC1CCCCCC1)C1CCCN(c2ccnc3ccnn23)C1 (centres undefined)	x	x	u	79µM*
O=C(NCc1ccc2c(c1)OCO2)c1nc(-c2ccc(F)cc2)c2cnccn12	i	-11%	-10%	u
Cc1ccccc1C(=O)NC1CCCN(Cc2ccc(-c3cncnc3)cc2)C1 (centres undefined)	x	x	-20%	u
O=C(Cc1ccccc1F)N1CCCC(Cc2nncn2Cc2ccccc2)C1 (centres undefined)	x	x	-21%	-7%
O=C(NC1CCN(C(=O)c2ccc(-c3cncnc3)cc2)CC1)C1CCCC1	x	x	-19%	-14%
O=C(NC1CCCCCCC1)c1ccc(Cn2ccn3nc4c(c3c2=O)CCCC4)cc1	i	-18%	u	32µM*
COc1cccc(Nc2ncc3c(n2)C(C)(C(=O)Nc2nc(C)cs2)CC3)c1 (centres undefined)	i	-27%[70.6 µM]	u	50µM*
O=C(CCN1CCCCO1)N1CCCC(CCc2ccc(F)c(F)c2)C1 (centres undefined)	i	9%	-18%	u
CC(C)NC(=O)c1cc(-c2ccc(Cl)nc2)nc2c1cnn2C	x	x	22µM*	u
Cc1cc(C)cc(C2(CNC(=O)C3CC4(CCNCC4)CN3)CCCC2)c1 (centres undefined)	i	-12%	u	79µM*
CCc1cccc2c(C(CC(=O)NCCOC)c3ccc(OC)cc3OC)c[nH]c12 (centres undefined)	i	3%	-8%	u
O=C(NCCc1ccccn1)c1cnc2c(c1)N([S+](=O)([O-])c1cccnc1)CCC2	i	6%[70.6 µM]	u	-30%[172 µM]
Cc1ccc(Nc2ccnc(N3CCCC(C(=O)NCC4CC4)C3)n2)cc1 (centres undefined)	x	x	35µM*	35µM*
COc1cccc(NC(=O)C2(C)CCc3cnc(NCc4ccccc4)nc32)c1 (centres undefined)	i	-24%[70.6 µM]	u	71µM*
O=C(NCCN[S+](=O)([O-])c1ccccc1)c1cccc(-c2ccc(C(F)(F)F)cc2)c1	x	x	22µM*	10µM*
COc1cccc(-n2cc(CN(C)Cc3cn(-c4ccccc4)nn3)cn2)c1	i	-1%	u	32µM*
CNc1nccc(N2CCC(CC(=O)NCCCN3CCC(C)CC3)CC2)n1	i	-3%	u	u
O=C(c1ccc2ccccc2n1)N1CCC(c2n[nH]c(=O)n2-c2ccccc2)CC1	i	0%	45µM*	4%
CCn1nccc1C(=O)N1CCCC(n2cc(-c3nc(-c4ccccc4)no3)nn2)C1 (centres undefined)	u	13µM*	-29%	u
COc1ccc(-c2nc(C)nc3c2CN([S+](=O)([O-])c2ccccc2)CC3)cc1	x	x	35µM*	i
O=C1CC2(CCN(C(=O)C3CCCN(C(=O)c4ccccc4F)C3)CC2)Oc2ccccc2N1 (centres undefined)	x	x	-21%	u
CC(C)CNC(=O)c1cc(-c2ccccc2F)cc2c1OCCN2Cc1cccnc1	i	-24%[70.6 µM]	45µM*	50µM*
